For 27 molecules, Inhibition results are on record in ChEMBL document CHEMBL1157539, “Thousands of chemical starting points for antimalarial lead identification” (Nature, 2010).

One may read the Inhibition as the drop in the measured response relative to a control, in per cent. A high value points to a strong effect.

Structures are written as SMILES.

The subject of this test is HepG2. In words: GSK_TCMDC: Percent inhibition of human HepG2 cell line. Test compounds present at 10uM. In kind it is functional.
In the case of `O=C(N[C@@H](CC1CCCCC1)C(=O)NCc1cccc2ccccc12)c1ccc(O)c(-c2ccc(Cl)c(Cl)c2)c1`, the Inhibition came to 0%.
For `O=c1cc(-c2ccc3ccccc3c2)[nH]c2ccccc12` the value was 25%; for `COc1ccc(CNCc2ccccc2)cc1-c1ccc(S(=O)(=O)NCCN2CCCC2)s1.O=C(O)C(F)(F)F`, 32%.
Molecule `C#CCCOc1ccc2ccccc2c1CNCCCCCCNCc1c(OCCC#C)ccc2ccccc12` yielded an Inhibition of 100%.
`N#Cc1cncc(-c2nc3c(N4CCC(Cc5ccccc5)CC4)cccc3n2CCNCc2ccccc2)c1.O=C(O)C(F)(F)F` showed an Inhibition of 2%.
In the case of `COc1ccc2nccc([C@@H](O)CN3CCC(NC(=O)COc4nc(SCc5ccc(F)cc5)nc5c4CCC5)CC3)c2c1`, the Inhibition is 29%.
The value for `Cc1ccc(-n2nc3ccc(NC(=O)c4ccc([N+](=O)[O-])o4)cc3n2)cc1C` was 20%.
`Cc1ccc(S(C)(=O)=O)cc1/C=C/C(=O)O` displayed an Inhibition of 0%.
The value for `NC1CCCN(Cc2ccc(-c3ccc(-c4nc5cc(F)ccc5[nH]4)s3)cc2)C1.O=C(O)C(F)(F)F` (configuration not stated) was 40%; that for `NS(=O)(=O)c1cccc(Nc2nccc(-c3cnn4ncccc34)n2)c1` was 39%; that for `COc1ccc(C(=O)NCCCCN2CCC(c3ccc4c(c3OC)CCCC4)CC2)cc1-c1ccc(C(F)(F)F)cc1` was 67%.
For `O=C(N[C@@H](CC1CCCCC1)C(=O)NC1CCCCCC1)c1ccc(O)c(-c2ccc(Cl)c(Cl)c2)c1` the value was 0%.
On to `Br.COc1cc(CCCON2C(=N)N=C(N)NC2(C)C)cc(OC)c1OC`, for which the Inhibition turned out to be 68%.
`Cc1c(O)cccc1Nc1ccnc2ccc(C(F)(F)F)cc12.Cl` displayed an Inhibition of 0%.
Regarding `COc1cccc2cc(C(=O)N[C@@H](CC(C)C)C(=O)NC(/C=N/NC(=O)c3ccccc3)CCc3ccccc3)oc12` (some centres not stated), the Inhibition was 8%.
`Cc1ccc2cc(C3NC(=O)c4ccccc4N3)c(Cl)nc2c1` (configuration not stated) yielded an Inhibition of 0%.
Molecule `Clc1ccc(Nc2nc3nonc3nc2Nc2ccc(Cl)c(Cl)c2)cc1` came in with an Inhibition of 75%.
The value for `O=C(NC1CCN(CCN2CCC(c3ccccc3C(F)(F)F)CC2)CC1)c1ccc(-c2ccc(Cl)cc2)cc1` was 39%.
`Cc1cccc(C)c1CNc1ccnc2ccccc12.Cl` returned an Inhibition of 59%.
For the molecule `CC(=O)Nc1cccc(Nc2nccc(-c3c(-c4cccc(NC(=O)c5c(F)cccc5F)c4)nn4ncccc34)n2)c1`, the Inhibition is 83%.
For `FC(F)(F)c1cccc(CCNc2nccc(NCc3ccccc3Cl)n2)c1` the value was 31%; for `CN1CCC[C@H]1COc1ccc(CN2CC[C@H](NC(=O)c3ccc(Cl)c(Cl)c3)C2)c2ccccc12.O=C(O)C(F)(F)F`, 47%.
As to `N=c1cc(C=Cc2ccc(O)cc2)[nH]c2ccccc12`, the Inhibition is 15%.
The value for `COc1cccc(NC(=O)Nc2cc(-c3ccc4[nH]ncc4c3)cc3c2CNC3=O)c1` was 3%; that for `Cc1nn(-c2ccccc2)c2nc(-c3ccccc3)cc(C(=O)N3CCOCC3)c12` was 6%.
The value for `Cc1cccc2nc(-c3cccc(-c4ccc(NC(=O)NC5CC5c5ccccc5)cc4)c3)[nH]c12` (configuration not stated) was 25%.
As to `O=C(Nc1cc(C(F)(F)F)cc(C(F)(F)F)c1)N1CCC(CCN2CCC(c3c[nH]c4ccccc34)CC2)CC1`, the Inhibition worked out at 17%.
